Results published in article PMC5540273 (PLoS ONE, 2017).

What was measured:
Details in all cases: concentration: 1 μM, replicates: in singlicate; n = 1
TNNI3K = test system: TNNI3K
TRKA = test system: T1, TRKA
T1 construct: gene NTRK1

TRKB = test system: TRKB
TRKC = test system: T2, TRKC
T2 construct: gene NTRK3

TRPM6 = test system: TRPM6
TSSK1B = test system: TSSK1B
TSSK3 = test system: TSSK3
TTK = test system: TTK
TXK = test system: TXK
[1] = test system: TYK2(JH1domain-catalytic)
[2] = test system: TYK2(JH2domain-pseudokinase)
TYRO3 = test system: TYRO3
ULK1 = test system: ULK1
ULK2 = test system: ULK2
ULK3 = test system: ULK3
VEGFR2 = test system: T3, VEGFR2
T3 construct: gene KDR

VPS34 = test system: T4, VPS34
T4 construct: gene PIK3C3

VRK2 = test system: VRK2
WEE1 = test system: WEE1
WEE2 = test system: WEE2
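Further: KINOMEscan kinase panel screen.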

| Structure (SMILES) | %Inh (TNNI3K) [%] | %Inh (TRKA) [%] | %Inh (TRKB) [%] | %Inh (TRKC) [%] | %Inh (TRPM6) [%] | %Inh (TSSK1B) [%] | %Inh (TSSK3) [%] | %Inh (TTK) [%] | %Inh (TXK) [%] | %Inh [1] [%] | %Inh [2] [%] | %Inh (TYRO3) [%] | %Inh (ULK1) [%] | %Inh (ULK2) [%] | %Inh (ULK3) [%] | %Inh (VEGFR2) [%] | %Inh (VPS34) [%] | %Inh (VRK2) [%] | %Inh (WEE1) [%] | %Inh (WEE2) [%] |
| --- | --- | --- | --- | --- | --- | --- | --- | --- | --- | --- | --- | --- | --- | --- | --- | --- | --- | --- | --- | --- |
| Cc1ccc(O)cc1Nc1ccnc2cc(-c3ccc(CN4CCCCC4)o3)ccc12 [GW557777] | 20 | 42 | 0 | 0 | 0 | 0 | 0 | 0 | 98.3 | 63 | 0 | 59 | 0 | 0 | 0 | 93.6 | 0 | 0 | 5 | 0 |
| O=C(Nc1n[nH]c2cc(-c3cccs3)ccc12)C1CC1 [SB-731284] | 0 | 3 | 0 | 3 | 39 | 0 | 7 | 10 | 0 | 28 | 63 | 0 | 39 | 15 | 7 | 57 | 16 | 0 | 0 | 0 |
| Cc1ccccc1CC(=O)N1CCc2cc(-c3cn(C)c4ncnc(N)c34)ccc21 [GSK2603346] | 0 | 39 | 14 | 21 | 40 | 0 | 26 | 0 | 0 | 0 | 40 | 0 | 16 | 0 | 19 | 69 | 2 | 0 | 0 | 17 |
| Cc1ccc(NC(=O)c2ccc(Cl)c(Cl)c2)cc1-c1ccc(C(=O)Nc2ccncc2)cc1 [GSK1398460] | 60 | 0 | 0 | 0 | 14 | 20 | 48 | 15 | 0 | 0 | 0 | 10 | 15 | 0 | 6 | 6 | 0 | 0 | 11 | 6 |
| COc1cccc(C2=C(Nc3cccc(O)c3)C(=O)NC2=O)c1 [SB-390771] | 21 | 0 | 0 | 46 | 4 | 27 | 9 | 10 | 11 | 21 | 25 | 0 | 17 | 0 | 23 | 3 | 0 | 10 | 20 | 12 |
